Reference: the supplement of paper PMC12532568
Where a name gives a salt, the structure may show the parent alone.

Tested on: Danio rerio larvae Tg(actc1b:ZsGreen-LC3), 3 dpf
Assay: LC3 puncta relative area vs vehicle, with NH4Cl (autophagic flux) (log2 fold change); higher = more autophagy
Settings: 10 µM; treatment time 16 h; NH4Cl: + 100 mM, 4 h
Method: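 Transgenic Tg(actc1b:ZsGreen-map1lc3) zebrafish larvae (2 dpf) were treated for 16 h with Tocris library compounds at 10 µM (n = 12 larvae per compound). Skeletal-muscle LC3 puncta area relative to body area was measured by high-content confocal imaging before and after 4 h of 100 mM NH4Cl (autophagic flux), normalised to vehicle (DMSO), and reported as log2 fold change.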

Structure (SMILES) | LC3 puncta (log2)
CCC(C)N(C)C(=O)c1cc2ccccc2c(-c2ccccc2Cl)n1 (stereo not given) | 0.363
N=C(N)SCCc1c[nH]cn1 [Imetit dihydrobromide] | 0.713
CC[C@@H]1C(=O)OC[C@@H]1Cc1cncn1C [Pilocarpine hydrochloride] | 0.652
CC(=O)NCC(=O)N[C@H](CCC(=O)O)C(=O)O [N-Acetylglycyl-D-glutamic acid] | 0.237
C/N=C(/NC#N)NCCSCc1csc(NC(=N)N)n1 [Tiotidine] | 0.667
O=[N+]([O-])c1cccc2c(Br)[nH]nc12 [3-Bromo-7-nitroindazole] | 0.697
NC(C(=O)O)c1cc(O)cc(O)c1 (racemic) | 0.022
COC(=O)C1=C(C)NC(C)=C(C(=O)OCCSc2ccccc2)C1C (stereo not given) | 0.664
CCC1(c2ccccc2)C(=O)NCNC1=O [Primidone] | 0.792
O=S(=O)(c1cccc2c(Cl)cccc12)N1CCCNCC1 [ML 9 hydrochloride] | 0.383
c1ccc(N2CCN(CCCOc3ccc4c(c3)OCO4)CC2)cc1 [BP 554 maleate] | 0.422
CCCC[C@@H](C=O)NC(=O)[C@H](CC(C)C)NC(=O)OCc1ccccc1 [Calpeptin] | 1.29
N[C@@H](C(=O)O)c1ccc(O)c(C(=O)O)c1 [(R)-3-Carboxy-4-hydroxyphenylglycine] | 0.421
CC(C)(C)NC[C@H](O)COc1nsnc1N1CCOCC1 [(S)-Timolol maleate] | 0.785
COC(=O)/C=C/c1cc(O)ccc1O [Methyl 2,5-dihydroxycinnamate] | 0.332
CC(C)NCC(O)c1ccc2ccccc2c1 (stereo not given) [Pronethalol hydrochloride] | 0.862
Nc1cc(N2CCCCC2)nc(N)[n+]1[O-] [Minoxidil] | 0.501
O=C(/C=C/c1ccc(O)c(O)c1)O[C@H](Cc1ccc(O)c(O)c1)C(=O)O [Rosmarinic acid] | 0.0251
CCN(CC)CCOC(=O)C1(c2ccc([N+](=O)[O-])cc2)CCCC1 [Nitrocaramiphen hydrochloride] | 0.825
O=C(NCCN1CCCCC1)c1ccc(I)cc1 [N-[2-(Piperidinylamino)ethyl]-4-iodobenzamide] | 0.448

Structure (SMILES) | LC3 puncta (log2)
N[C@H](C(=O)O)c1ccc(O)c(C(=O)O)c1 [(S)-3-Carboxy-4-hydroxyphenylglycine] | 0.54
CC1(C(=O)O)NCCc2cc(O)c(O)cc21 (stereo not given) [Salsolinol-1-carboxylic acid] | 0.429
CCOC(=O)C1=C(C)NC(C)=C(C(=O)OC)C1c1cccc([N+](=O)[O-])c1 (stereo not given) [Nitrendipine] | 0.513
NC(=O)Nc1sc(-c2ccc(F)cc2)cc1C(N)=O | 0.588
O=S(=O)(c1cccc2cnccc12)N1CCCNCC1 [Fasudil hydrochloride] | 0.726
CC(C)Oc1ccc2c(=O)c3cc(C(=O)O)ccc3oc2c1 | 0.814
OCCN(CCO)c1nc(N2CCCCC2)c2nc(N(CCO)CCO)nc(N3CCCCC3)c2n1 [Dipyridamole] | -0.141
CC(Cc1ccc(O)c(O)c1)(NN)C(=O)O [(S)-(-)-Carbidopa] | 0.219
COc1ccccc1N1CCN(CCCCN2C(=O)c3ccccc3C2=O)CC1 [NAN-190 hydrobromide] | 0.496
COc1cc(C(=O)OCCCN2CCCN(CCCOC(=O)c3cc(OC)c(OC)c(OC)c3)CC2)cc(OC)c1OC [Dilazep] | 0.426
CCN(CC)CCOCCOC(=O)C1(c2ccccc2)CCCC1 [Carbetapentane citrate] | 0.392
CC(C)[N+]1(C)[C@@H]2CC[C@H]1C[C@@H](OC(=O)C(CO)c1ccccc1)C2 (stereo not given in full) [Ipratropium bromide] | 0.284
O=C(O)c1cc(=O)c2c(Cl)cc(Cl)cc2[nH]1 [5,7-Dichlorokynurenic acid] | 0.00257
CN(C)CCCSC(=N)N [Dimaprit dihydrochloride] | 0.561
NS(=O)(=O)c1cccc2c1c([N+](=O)[O-])cc1nc(O)c(O)nc12 | 0.16
O=C(OCCN1CCCCC1)c1c[nH]c2ccccc12 | 0.6
O=C1CN(/N=C/c2ccc(-c3ccc([N+](=O)[O-])cc3)o2)C(=O)N1 [Dantrolene, sodium salt] | 0.404
NC(N)=NC(N)=Nc1cccc(Cl)c1 [m-Chlorophenylbiguanide hydrochloride] | 0.782
CC1=NN(c2ccccc2)C(=O)C1 [Edaravone] | 0.405
COc1ccc2[nH]c(-c3ccccc3)c(CCNC(C)=O)c2c1 [2-Phenylmelatonin] | 0.594
